Activity calls are given as the source filed them. Rule for the calls: active = hit-call score of the fitted dose curve at least 0.9, where 1 is the maximum; inactive = score below 0.9.
Experiments:
[1] = APR_HepG2_CellCycleArrest_24hr: Apredica 24-hour HepG2 Assay for Cell Cycle Arrest (AID 2282905); settings: imaging, actives raise or lower the signal;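 note: cell cycle arrest scored as ratio of 2N to 4N nuclear DNA content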
Method in brief: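 HepG2 cells were exposed to compounds at 0.39–200 uM (ten concentrations, duplicate) in 0.5% v/v DMSO for 24 hr. After formaldehyde fixation and Triton permeabilization, Hoechst 33342-stained nuclei were imaged at 20x; DNA content was quantified, with bidirectional fitting against DMSO.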

[2] = APR_HepG2_NuclearSize_24hr: Apredica 24-hour HepG2 Assay for Nuclear Size (AID 2282907); settings: high-content imaging, actives raise or lower the signal
Method in brief: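 HepG2 human liver cells were exposed for 24 hr to compounds at 0.39–200 uM (ten concentrations, duplicate) in 0.5% v/v DMSO. They were then formaldehyde-fixed, Triton-permeabilized and Hoechst 33342-stained, and nuclear diameter was imaged at 20x. Bidirectional fits were made against DMSO.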

[3] = APR_HepG2_CellLoss_24hr: Apredica 24-hour HepG2 Assay for Cell Loss (AID 2282908); settings: high-content imaging;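 for AC50: fit in both directions so a hit may be cell loss or gain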
Method in brief: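 Compounds were tested at 0.39–200 uM in duplicate with 0.5% v/v DMSO final. Cells were then fixed in 3.7% formaldehyde, Hoechst 33342 nuclei were imaged at 20x by HCS, and cell number was fitted bidirectionally against DMSO.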

[4] = APR_HepG2_MicrotubuleCSK_24hr: Apredica 24-hour HepG2 Assay for Microtubule CSK Stabilty (AID 2282909); settings: HepG2 microtubule cytoskeleton imaging, actives raise or lower the signal
Method in brief: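 HepG2 cells exposed 24 h to compounds at 0.39–200 uM (duplicate, 0.5% v/v DMSO final), then fixed, permeabilized and immunostained for alpha-tubulin with Hoechst 33342. Cytoskeleton imaged at 20x; bidirectional fit versus DMSO baseline.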

[5] = APR_HepG2_MitoticArrest_24hr: Apredica 24-hour HepG2 Assay for Mitotic Arrest (AID 2282910); settings: high-content imaging, actives raise or lower the signal
Method in brief: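 HepG2 human liver cells were exposed to compounds at 0.39–200 uM (10 concentrations, duplicate) in 0.5% v/v DMSO for 24 hr, then fixed and immunostained for phospho-histone H3 with Hoechst 33342. Mitotic arrest came from HCS fluorescent imaging, fitted bidirectionally against DMSO.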

[6] = APR_HepG2_MitoMembPot_24hr: Apredica 24-hour HepG2 Assay for Mitochondrial Membrane Potential (AID 2282911); settings: imaging, actives raise or lower the signal
Method in brief: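 HepG2, 24 hr dosing, 10 concentrations 0.39–200 uM, 0.5% DMSO final. Live-cell MitoTracker Red CMXRos 250 nM 30 min, then 3.7% formaldehyde fix. HCS fluorescence imaging, 20x; bidirectional fit vs DMSO baseline.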

[7] = APR_HepG2_MitoMass_24hr: Apredica 24-hour HepG2 Assay for Mitochondrial Mass (AID 2282912); settings: high-content imaging, actives raise or lower the signal
Method in brief: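 Human HepG2 liver cells were exposed for 24 hr to compounds at 0.39–200 uM (duplicates, 0.5% v/v DMSO final). They were stained live with 250 nM MitoTracker Red CMXRos for 30 min, fixed in 3.7% formaldehyde, and imaged by HCS fluorescence; signals were fitted bidirectionally against DMSO.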

[8] = APR_HepG2_CellCycleArrest_72hr: Apredica 72-hour HepG2 Assay for Cell Cycle Arrest (AID 2282914); settings: high-content imaging, actives raise or lower the signal
Method in brief: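 HepG2, 72 hr exposure, 10-point 0.39–200 uM, duplicate, 0.5% DMSO final. Fix 3.7% formaldehyde 30 min RT, Triton X-100 0.5%, Hoechst 33342 2 ug/mL. ArrayScan 20x, six fields/well; DNA content per nucleus; bidirectional fit vs DMSO.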

[9] = APR_HepG2_CellLoss_72hr: Apredica 72-hour HepG2 Assay for Cell Loss (AID 2282915); settings: high-content imaging
Method in brief: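 HepG2 cells were exposed for 72 hr to compounds at 0.39–200 uM (ten concentrations, duplicate) in 0.5% v/v final DMSO. Nuclei were stained with Hoechst 33342 after 3.7% formaldehyde fixation, imaged at 20x, and counted; fits bidirectional versus DMSO.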

[10] = APR_HepG2_P-H2AX_72hr: Apredica 72-hour HepG2 Assay for H2AX Phosphorylation (AID 2282916); settings: imaging, actives raise or lower the signal;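 note: phospho-histone H2A.x immunostain intensity per cell marking DNA damage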
Method in brief: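 HepG2 human liver cells were exposed for 72 hr to compounds at 0.39–200 uM (10 concentrations, duplicate per plate) in 0.5% v/v DMSO. Fixed, permeabilized cells were immunolabeled for phospho-histone H2A.x with Hoechst 33342 and imaged by HCS fluorescence; bidirectional fit versus DMSO.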

[11] = APR_HepG2_MitoMembPot_72hr: Apredica 72-hour HepG2 Assay for Mitochondrial Membrane Potential (AID 2282917); settings: imaging, actives raise or lower the signal
Method in brief: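 HepG2 cells exposed 72 h to compounds at 0.39–200 uM (0.5% v/v DMSO, duplicates); MitoTracker Red CMXRos 250 nM loaded 30 min before 3.7% formaldehyde fixation, imaged by HCS fluorescence. Bidirectional fit versus DMSO.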

[12] = APR_HepG2_MitoticArrest_72hr: Apredica 72-hour HepG2 Assay for Mitotic Arrest (AID 2282918); settings: high-content imaging, actives raise or lower the signal
Method in brief: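 HepG2, 72 hr exposure, 0.39–200 uM in duplicate, 0.5% v/v DMSO final. Formaldehyde-fixed, Triton-permeabilized, anti-phospho-histone H3/FITC plus Hoechst. ArrayScan imaging at 20x; curves fit bidirectionally against DMSO baseline.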

[13] = APR_HepG2_MicrotubuleCSK_72hr: Apredica 72-hour HepG2 Assay for Microtubule CSK Stabilty (AID 2282919); settings: HepG2 microtubule cytoskeleton, high-content imaging, actives raise or lower the signal
Method in brief: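 HepG2 human liver cells were dosed for 72 h at ten concentrations from 0.39 to 200 uM in duplicate (0.5% v/v DMSO final). Fixed, permeabilized cells were immunostained for alpha-tubulin (Cy5) with a Hoechst counterstain and imaged at 20x.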

[14] = APR_HepG2_P-H2AX_24hr: Apredica 24-hour HepG2 Assay for H2AX Phosphorylation (AID 2282920); settings: high-content imaging, actives raise or lower the signal
Method in brief: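 HCS fluorescence imaging of phospho-H2A.x immunostain (with Hoechst 33342 nuclear counterstain) in HepG2 after 24 hr compound exposure; 10 concentrations, 0.39–200 uM, duplicate wells, 0.5% v/v DMSO. Gain or loss of signal fitted relative to DMSO baseline.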

[15] = APR_HepG2_StressKinase_72hr: Apredica 72-hour HepG2 Assay for Stress Kinase (AID 2282921); settings: HepG2 stress kinase (phospho-c-Jun) imaging, actives raise or lower the signal
Method in brief: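 Cells were exposed for 72 h to ten concentrations (0.39–200 uM, duplicate) at 0.5% v/v DMSO final, then fixed with 3.7% formaldehyde, permeabilized and immunostained for phospho-c-Jun (Cy3 secondary) with Hoechst nuclear counterstain.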

[16] = APR_HepG2_StressKinase_24hr: Apredica 24-hour HepG2 Assay for Stress Kinase (AID 2282922); settings: HepG2 stress kinase (phospho-c-Jun) imaging, actives raise or lower the signal
Method in brief: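 HepG2 cells exposed 24 hr to compound at 0.39–200 uM (10 concentrations, duplicate), 0.5% v/v DMSO final. Fixed in 3.7% formaldehyde, permeabilized with Triton X-100, immunolabeled for phospho-c-Jun with Hoechst 33342; HCS fluorescence imaging, bidirectional fit versus DMSO.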

[17] = APR_HepG2_p53Act_72hr: Apredica 72-hour HepG2 Assay for p53 Activation (AID 2282923); settings: high-content imaging, actives raise or lower the signal;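 note: average cellular p53 protein immunofluorescence intensity in HepG2 cells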
Method in brief: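 Cells were dosed for 72 hr with compounds at 0.39–200 uM in duplicate (final DMSO 0.5% v/v), then fixed in 3.7% formaldehyde, permeabilized with Triton X-100 and immunostained for p53 (Cy5) with Hoechst 33342 nuclear counterstain.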

[18] = APR_HepG2_MitoMass_72hr: Apredica 72-hour HepG2 Assay for Mitochondrial Mass (AID 2282924); settings: high-content imaging, actives raise or lower the signal;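 note: MitoTracker Red CMXRos stain intensity per cell imaged as mitochondrial mass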
Method in brief: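 HepG2 cells were exposed for 72 hr to compounds at 0.39–200 uM (ten concentrations, duplicate, 0.5% v/v DMSO final). Live cells were stained with 250 nM MitoTracker Red CMXRos for 30 min, then fixed in 3.7% formaldehyde and imaged by HCS fluorescence.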

[19] = APR_HepG2_NuclearSize_72hr: Apredica 72-hour HepG2 Assay for Nuclear Size (AID 2282925); settings: high-content imaging, actives raise or lower the signal
Method in brief: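 HepG2 cells were exposed to compounds at ten concentrations from 0.39 to 200 uM (duplicate, 0.5% DMSO final) for 72 hr. After fixation in 3.7% formaldehyde, nuclei were stained with Hoechst 33342 (2 ug/mL) and imaged at 20x.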

[20] = APR_HepG2_p53Act_24hr: Apredica 24-hour HepG2 Assay for p53 Activation (AID 2282913); settings: high-content imaging, actives raise or lower the signal;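 note: p53 protein immunofluorescence averaged per cell in HepG2 with Hoechst nuclei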
Method in brief: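 Read-out: Cy5 immunofluorescence for p53 in fixed, permeabilized HepG2, imaged by HCS with Hoechst-defined nuclei. Dosing was 24 hr at 0.39–200 uM in 0.5% DMSO. Curves were fitted bidirectionally relative to DMSO.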

Measured: AC50

N#CC(Br)(Br)C(N)=O
not listed: [20]
inactive: all other assays above

O=P(OCCCl)(OCCCl)OCCCl
not listed: [11] | [12] | [13] | [14] | [18]
inactive: all other assays above

C[C@]12C=CC3=C4CCC(=O)C=C4CC[C@H]3[C@@H]1CC[C@@H]2O
active: [3] 26.1 µM | [5] 32.7 µM | [9] 21.7 µM | [12] 20.8 µM
not listed: [17] | [20]
inactive: all other assays above

Nc1cc(Cl)cc(C(=O)O)c1Cl
not listed: [14] | [20]
inactive: all other assays above

From PubChem BioAssay (EPA / NIEHS)
